Rows were chosen to be rich in hits. Some 10% of all compounds tested hit in one or more screens of this group.
BAZ2B inh = BAZ2B (human) inhibition; AlphaScreen BAZ2B-H3K14Ac peptide displacement; Potency, µM (highest dose often 114 µM), without a hit: at the highest dose activity change, negative = inhibition, hits mostly inhibitors; 4.4% of 360,000 active; AID 504333; further: on the % scale 0 is the no-effect control and ±100 the full control effect; nearly all actives have a fitted effect of over 60% in size
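AlphaScreen luminescence quantifies BAZ2B engagement of H3K14Ac peptide; the protein and biotinylated peptide are both at 50 nM final, buffer PBS pH 7.4 with 0.01% Tween-20, all steps at room temperature.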
G9a block = blocks human histone lysine methyltransferase G9a; AID 504332; Q96KQ7; 8.8% of 350,000 active; G9a H3K9 monomethylation, AlphaScreen, 2 h; Potency, µM (highest dose often 102 µM), without a hit: at the top dose activity, negative = inhibition, actives largely listed as inhibitors; further: on the % scale 0 is the no-effect control and ±100 the full control effect; nearly all actives have a fitted effect of over 75% in size
Target sequence (Q96KQ7 913-1193 limits assumed): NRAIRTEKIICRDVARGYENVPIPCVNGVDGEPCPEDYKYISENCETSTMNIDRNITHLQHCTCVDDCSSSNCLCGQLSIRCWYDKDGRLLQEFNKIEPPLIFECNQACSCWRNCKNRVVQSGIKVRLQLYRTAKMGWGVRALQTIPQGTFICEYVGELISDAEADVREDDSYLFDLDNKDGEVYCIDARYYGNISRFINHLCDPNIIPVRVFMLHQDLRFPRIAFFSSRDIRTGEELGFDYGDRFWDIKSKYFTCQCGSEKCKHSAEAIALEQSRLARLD
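AlphaScreen read-out: biotin-H3K9 peptide (500 nM) methylation by 20 nM enzyme with 20 uM SAM, 2 h at room temperature after 15 min compound preincubation; anti-monomethyl H3K9 antibody plus donor/acceptor beads, 10 min dark.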
JMJD2A Tudor inh = JMJD2A Tudor domain (human) inhibition; Potency, µM (highest dose often 114 µM), for the others: top-dose activity change, negative = inhibition, hits mostly inhibitors; AID 504339; AlphaScreen JMJD2A-Tudor / H3K4me3 peptide binding; O75164; 4.4% of 390,000 active; further: on the % scale 0 is the no-effect control and ±100 the full control effect; nearly all actives have a fitted effect of over 50% in size
HP1b binding inh = HP1-beta chromodomain-methylated histone interaction inhibition | P83916 | AlphaScreen HP1-beta / biotin-H3K9me3 peptide binding | Potency, µM (series often up to 114 µM), inactives show at the highest dose activity change, negative = inhibition, hits mostly inhibitors | 0.56% of 390,000 active; further: nearly all actives have a fitted effect of over 70% in size
Target sequence (P83916 whole entry, looked up): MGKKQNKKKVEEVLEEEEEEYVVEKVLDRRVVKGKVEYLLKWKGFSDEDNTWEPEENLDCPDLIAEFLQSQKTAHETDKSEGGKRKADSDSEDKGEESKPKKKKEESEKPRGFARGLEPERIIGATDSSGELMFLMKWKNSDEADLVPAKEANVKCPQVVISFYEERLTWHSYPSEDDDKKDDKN
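HP1-beta protein (50 nM final) preincubated 30 min at room temperature with biotinylated H3(1-18)K9me3 peptide (50 nM) in PBS pH 7.4, 0.01% Tween-20, then compound added for 30 min. AlphaScreen streptavidin donor/nickel chelate acceptor beads (10 ug/mL final), 30 min dark, luminescence read.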
GLS inhibitor = blocks human kidney-isoform glutaminase activity; 0.21% of 410,000 active; GLS enzymatic activity, qHTS titration; AID 624170; O94925; Potency, µM (titrated, usually from 45.5 µM), for inactives: at the highest dose activity change, negative = inhibition, usual class: inhibitors; further: on the % scale 0 is the no-effect control and ±100 the full control effect
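Assay buffer: 45 mM KH2PO4 pH 8.2, 0.02% Tween-20. hKGA acts on L-glutamine (1 mM solution added); product glutamate is reported by an oxidase/peroxidase Amplex Red coupling, with fluorescence taken at baseline and 30 min.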
Active calls of the source: *; ? = inconclusive; nt = no result given; [ ] = dose if it differs, or a comment. The call rests on the fitted dose curve; in most records, active means well fitted curve in the direction sought with a large enough effect; inconclusive means small, poorly fitted or top-dose-only effect, or another doubt; inactive means no such curve, though single readings can be large; an effect the other way counts as inactive or inconclusive. Potency means the concentration at half of the fitted maximal effect.

SMILES | BAZ2B inh | G9a block | JMJD2A Tudor inh | HP1b binding inh | GLS inhibitor
O=C(Oc1ccc(Br)cc1C(=S)N1CCOCC1)c1ccccc1 | 10% | 45µM* | -20% | -15% | -8%
c1ccc2c(c1)[nH]c1nc(SCCN3CCOCC3)nnc12 | 6% | 3.5µM* | 79µM* | 18% | 7%
COc1ccc(OC)c(C2c3c(oc4ccccc4c3=O)C(=O)N2CCCN(C)C)c1 (stereo not given) | -4% | ? | -5% | 13% | 7%
O=C(Oc1c(Cl)cc(Cl)c2cccnc12)c1cccs1 | 24% | 13%[59 µM] | 38% | 125% | 8%
O=C(COc1ncnc2cc([N+](=O)[O-])ccc12)NCc1ccc2c(c1)OCO2 | 0% | 38%[59 µM] | -13% | 32% | 3%
Cc1nc2cc(NC(=O)NCCCO)ccc2o1 | -2% | 14% | -4% | 36% | 7%
O=C(NCc1ccc(F)cc1)c1nnc(Cc2cccc(F)c2)o1 | 52% | 59%[59 µM] | 45% | nt | -2%
CCc1cccc(C)c1NS(=O)(=O)c1ccc(-n2cccn2)cc1 | -19% | -17%[59 µM] | 2% | 28% | 12%
Cc1ccc(S(=O)(=O)OCC(=O)Nc2ccc(C(=O)O)c(O)c2)cc1 | nt | nt | 20µM* | -10% | -9%
COc1cccc(C(=O)CSc2nnc(CNS(=O)(=O)c3ccc(C)cc3)n2C)c1 | -3% | 3.2µM* | 20µM* | ? | -5%
COC(=O)c1cc(CNC(=O)c2ccccc2Cl)ccc1OC | -29% | 3%[59 µM] | -11% | 19% | 3%
Cc1cc(NC(=O)CSc2nnc(-c3ccncc3)n2N)ccc1Br | 11% | 35µM* | 79µM* | 15% | 11%
COc1ccc2oc(=N)c(C(=O)NCc3ccccc3)cc2c1 | -4% | 35µM* | -14% | 1% | 4%
OC[C@@H]1CN(Cc2cccs2)C[C@H](n2cnc3c(N4CCN(c5ccccc5)CC4)ncnc32)O1 | nt | nt | nt | nt | 32%
O=S(=O)(Nc1nc2ccccc2nc1Cl)c1ccc2ccccc2c1 | 12% | ? | -8% | 24% | 7%
COC(=O)[C@H](C)NC(=O)Nc1cccc(C(F)(F)F)c1 | -3% | 7%[59 µM] | -20% | 22% | 3%
Cc1cc(N2CCN(C)CC2)nc2ccc(NC(=S)NCCC(C)C)cc12 | ? | 50µM* | ? | -4% | 26%
CC(OC(=O)c1cc(=O)[nH]c2ccccc12)C(=O)N1C(C)CCCC1C (stereo not given) | 3% | 25%[2.33 µM] | 18µM* | 44% | 3%
O=C(NCc1cccnc1)c1ccc(-c2cccc(Cl)c2Cl)o1 | 71µM* | nt | -18% | 3% | 4%
NC(=O)c1ccc(NC(=O)CS(=O)(=O)c2cn(CC(=O)N3CCCC3)c3ccccc23)cc1 | -19% | 25µM* | -2% | 60% | -5%
COc1ccc(OC)c2c1C(=O)c1ccccc1C2=O | -1% | -3%[59 µM] | -12% | 12% | -13%
Cc1ccc(S(=O)(=O)N2CCOCC2)cc1C(=O)NNC(=O)c1ccoc1C | nt | 10% | -1% | 20%[57 µM] | 10%
Clc1cccc(-c2nc3ccccn3c2Nc2ccc3c(c2)OCCO3)c1 | 11µM* | ? | 22µM* | ? | 31%
COc1ccc(OCc2cc(C(=O)NC3Cc4ccccc4C3)no2)c(Cl)c1 | -1% | 94% | -9% | 43% | 9%
O=C(COc1ccc([N+](=O)[O-])cc1)Nc1ccc2c(c1)nc1n2CCOC1 | -5% | 1% | ? | 16% | ?
SMILES | BAZ2B inh | G9a block | JMJD2A Tudor inh | HP1b binding inh | GLS inhibitor
CC1=C(C(=O)Nc2ccccc2)C2(CCCCC2)C(C#N)=C(SCC(N)=O)N1 | ? | 10% | 14µM* | -15% | ?
Cn1c(=O)c(=O)n(C)c2cc(N3CCCC3)c(NC(=O)c3ccc(C(C)(C)C)cc3)cc21 | ? | 11µM* | -30% | 2% | -5%
CN1/C(=C\C(=O)C(F)F)C(C)(C)c2ccccc21 | 19% | -21% | 16% | 45% | 0%
COc1ccc(CNC(=O)c2cnc3sc(N4CCCC4)nn3c2=O)cc1OC | -10% | 27%[59 µM] | -16% | -1% | 0%
CN1CCN(CC(=O)Nc2nc(-c3c[nH]c4ccccc34)cs2)CC1 | ? | ? | -34% | 12% | -6%
COc1ccc(NC(=O)CN(C)C(=O)c2cc3c(s2)CCCCC3)cc1 | -16% | ? | -3% | 9% | 4%
C/C(=N\Nc1ccc(S(=O)(=O)N2CCOCC2)cc1[N+](=O)[O-])C(C)C | nt | ? | 45µM* | ? | -3%
O=C(CCc1ccccc1)NNC(=O)COc1ccc(Br)cc1 | 5% | 23%[59 µM] | 20µM* | 50µM* | 0%
O=C(CCCn1c(SCc2cccc(F)c2)nc2ccccc2c1=O)NCC1CCCO1 (stereo not given) | -28% | -5%[59 µM] | -17% | 29% | -1%
CCOc1ccc(N=C2Sc3nc4ccc(C)cc4cc3CN2CCOC)cc1 | ? | ? | -18% | 12% | -3%
Cc1cc(/C=N/NC(N)=S)c(C)n1-c1ccc(Cl)c(Cl)c1 | -7% | ? | ? | 3% | -7%
CCOC(=O)c1c(C)[nH]c(C)c1C(=O)COC(=O)c1cc2ccccc2cc1O | ? | 50µM* | ? | -15% | ?
Cn1c(=S)ccc2ccccc21 | -22% | 10µM* | -14% | ? | -17%
COC(=O)/C=C/C(=O)N1CCN(c2ccccc2)CC1 | 7% | 50µM* | -9% | 30% | 18%
CSc1ccc(/C=N/Nc2ccc(Cl)c(C(=O)O)c2)cc1 | -37% | 10µM* | -36% | 1% | -19%
COc1ccc(/C=N/n2c(-c3ccc(C)cc3)n[nH]c2=S)cc1OC | -6% | 0.4µM* | 7.9µM* | 28% | 5%
COc1cccc(C(=O)NCCCNC(=O)c2ccco2)c1 | 7% | 21% | -4% | 31% | -6%
Cc1c(-c2cc(Br)ccc2O)nc2cc3c(cc2c1C)OCO3 | -20% | 45µM* | -33% | 25% | 2%
COc1ccc(S(=O)(=O)NCc2ccccn2)cc1NC(=O)c1ccc(C)cc1 | -37% | -7% | 6.3µM* | 16% | -3%
Cc1ccc(C)c(NC(=O)C(Sc2cccc[n+]2[O-])c2ccccc2)c1 (stereo not given) | -1% | 45µM* | -17% | 22% | -5%
CCCc1cc(=O)n2[nH]c(-c3cc(OC)c(OC)c(OC)c3)nc2n1 | 8% | 45µM* | 7% | 52% | 6%
O=c1c2ccccc2c(C=NC2CCN(Cc3ccccc3)CC2)c(O)n1Cc1ccc2c(c1)OCO2 | 8.9µM* | 8.9µM* | nt | nt | nt
O=C(Cc1ccccc1[N+](=O)[O-])NCCc1ccc(F)cc1 | -2% | 17%[59 µM] | -12% | 32% | -2%
Cc1c(N=C/C=C2\N(C)c3ccccc3C2(C)C)c(=O)n(-c2ccccc2)n1C | 2% | 10% | -22% | -7% | 52%

Screens deposited in PubChem by National Center for Advancing Translational Sciences (NCATS).
